Experimental data taken from PubChem BioAssay (NCI).
The panel holds about 79,000 compounds, 15% with a hit somewhere; the sample as a whole holds those more often. The source made the active and inactive calls. No stated cut-off is given here; in the data, active means growth inhibition above about 70%; inactive means the rest.

Experiment: NCI Yeast Anticancer Drug Screen. Data for the sgs1 mgt1 strain (AID 161);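 further: 0% = growth of cultures given vehicle only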
Settings: S. cerevisiae sgs1 mgt1 strain, at 50.0 µM, hits give high values
Outline: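 Test agents were incubated with a DNA-repair-mutant yeast strain. Growth was then read and compared against vehicle-treated controls.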

Which growth inhibition does the source give for `CC(=O)[O][Ga]([Br])[O]C(C)=O` here?
Its growth inhibition is 12.3% (inactive).

For `CCOC(=O)C(NC(=O)c1ccccc1)(N1CCN(c2cc3c(cc2F)c(=O)c(C(=O)O)cn3CC)CC1)C(F)(F)F` (configuration not stated), which growth inhibition is on record?
Its growth inhibition is -3.3% (inactive).

For `O=c1cc[nH]c2ccc(Cl)cc12`, which growth inhibition is on record?
Its growth inhibition is -4.4% (inactive).

Which growth inhibition does the source give for `CN(C)C(=S)OCC(C)(C)C` here?
Its growth inhibition is -18.3% (inactive).

Which growth inhibition does the source give for `CC(=O)NC(Cc1ccccc1)C(=O)Nc1ccccc1C` (configuration not stated) here?
The growth inhibition was 14.8% (inactive).

Which growth inhibition does the source give for `CCCCCn1[nH]nc(C(=O)OC)c1=O` (tested in a mixture with another compound) here?
The growth inhibition was 23.1% (inactive).

For `O=c1ccc(=O)c2c(=O)c3cc4[nH]c5ccccc5[nH]c4cc3c(=O)c12`, which growth inhibition is on record?
The growth inhibition was 0.55% (inactive).

For `CCOC(=O)CSc1nc(-c2ccc(Cl)cc2)c(C#N)c(=O)[nH]1`, which growth inhibition is on record?
The growth inhibition was 2% (inactive).

Which growth inhibition does the source give for `COc1cc2c(cc1OC)C1CCc3ccccc3CN1CC2` (configuration not stated) here?
Its growth inhibition is -6.85% (inactive).

Which growth inhibition does the source give for `CC(=O)Nc1ccc(C(=O)N2N=C(C)/C(=C/c3cccc([N+](=O)[O-])c3)C2=O)cc1` here?
The growth inhibition was -47.5% (inactive).

For `COc1cccc(NC(=O)CC(=O)Nc2cccc(OC)c2)c1`, which growth inhibition is on record?
Its growth inhibition is -8.4% (inactive).

Which growth inhibition does the source give for `O=C(O)C1C2CCC3C(C(=O)O)C3C21` (configuration not stated) here?
Its growth inhibition is -4.95% (inactive).

For `C=C1CCN(c2ccc([N+](=O)[O-])cc2)C1=O`, which growth inhibition is on record?
The growth inhibition was 4.05% (inactive).

With `CCOC(=O)C(=O)C(=O)NN(C)C1=NCCN1` as the compound, how does the growth inhibition read?
The growth inhibition was 7.45% (inactive).

Which growth inhibition does the source give for `Cc1cc(CC#N)c(CC#N)cc1C` here?
The growth inhibition was -7% (inactive).

Which growth inhibition does the source give for `S=c1sc2cscc2s1` here?
The growth inhibition was -8.5% (inactive).

With `Nc1cc(F)ccc1CC(=O)O` as the compound, how does the growth inhibition read?
Its growth inhibition is 15.3% (inactive).
